Data from PubChem BioAssay.
Values without a mark were called inactive. Activity calls are given as the source filed them. How the calls were made is not given here.

How the values were obtained:
[1] = tested on: Aerobactin synthetase IucA (Klebsiella pneumoniae hvKP1); assay: Biochemical IucA enzyme inhibition primary screen of the Spectrum library (AID 1346200); conditions: malachite green pyrophosphate, A620, at 8 µM, active compounds read low;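 further: 100% = wells without compound and 0% = wells lacking enzyme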
[2] = tested on: Aerobactin synthetase IucA (Klebsiella pneumoniae, hypervirulent); assay: IucA enzyme inhibition, biochemical, LOPAC library, absorbance readout (AID 1346212); conditions: IucA enzyme assay, absorbance (OD) readout; active compounds read low; concentration not given here;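 further: 100% = no compound wells and 0% = no enzyme wells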

Row | Structure (SMILES) | activity remaining [1] | remaining activity [2]
1 | CCN(CC)CCCC(C)Nc1ccnc2cc(Cl)ccc12 (stereo not given) | 93% | 122%
2 | CC(=O)OCC1=C(C(=O)O)N2C(=O)[C@@H](NC(=O)CSc3ccncc3)[C@H]2SC1 | 109% | 113%
3 | CCC1(C)CC(=O)NC1=O (stereo not given) | 123% | 85.2%
4 | CCOC(=O)C1=C[C@]2(CC)CCCN3CCc4c(n1c1ccccc41)[C@@H]32 | 108% | 100%
5 | O=C(O)c1cc2cc(F)ccc2[nH]1 | 106% | 86.3%
6 | Nc1nc2c(ncn2COCCO)c(=O)[nH]1 | 118% | 120%
7 | CN(C)CCC=C1c2ccccc2CCc2ccccc21 | 110% | 106%
8 | COc1ccc(Cl)cc1C(=O)NCCc1ccc(S(=O)(=O)NC(=O)NC2CCCCC2)cc1 | 91.3% | 120%
9 | CNCCCC12CCC(c3ccccc31)c1ccccc12 | 105% | 109%
10 | O=C1N=C(O)CN1/N=C/c1ccc(-c2ccc([N+](=O)[O-])cc2)o1 | 118% | 100%
11 | NCCCS(=O)(=O)O | 104% | 111%
12 | NS(=O)(=O)c1cc2c(cc1Cl)NC(C1CC3C=CC1C3)NS2(=O)=O (stereo not given) | 122% | 95.7%
13 | COc1ccccc1OCC(O)CN1CCN(CC(=O)Nc2c(C)cccc2C)CC1 (stereo not given) | 122% | 97.8%
14 | O=C(CCCN1CC=C(n2c(=O)[nH]c3ccccc32)CC1)c1ccc(F)cc1 | 111% | 98.7%
15 | Cc1ccc(C(=O)Nc2ccc(S(=O)(=O)O)c3cc(S(=O)(=O)O)cc(S(=O)(=O)O)c23)cc1NC(=O)c1cccc(NC(=O)Nc2cccc(C(=O)Nc3cc(C(=O)Nc4ccc(S(=O)(=O)O)c5cc(S(=O)(=O)O)cc(S(=O)(=O)O)c45)ccc3C)c2)c1 | 69% (active) | 34.4% (active)
16 | CC(C(=O)O)c1cccc(C(=O)c2ccccc2)c1 (stereo not given) | 106% | 120%
17 | CCOC(=O)C(C)(C)Oc1ccc(Cl)cc1 | 110% | 122%
18 | CN(C)CCOC(C)(c1ccccc1)c1ccccn1 (stereo not given) | 104% | 101%
19 | CN1CCN(C2=Nc3ccccc3Oc3ccc(Cl)cc32)CC1 | 120% | 110%
20 | CC(=O)CCCCn1c(=O)c2c(ncn2C)n(C)c1=O | 82.4% | 123%

Row | Structure (SMILES) | activity remaining [1] | remaining activity [2]
21 | CN1C(C(=O)Nc2ccccn2)=C(O)c2ccccc2S1(=O)=O | 115% | 109%
22 | Cc1ccccc1C(OCCN(C)C)c1ccccc1 (stereo not given) | 100% | 117%
23 | Cc1nnc(SCC2=C(C(=O)O)N3C(=O)[C@@H](NC(=O)Cn4cnnn4)[C@H]3SC2)s1 | 101% | 119%
24 | CC1=C(CC(=O)O)c2cc(F)ccc2/C1=C\c1ccc(S(C)=O)cc1 (stereo not given) | 90% | 119%
25 | CSc1ccc2c(c1)N(CCC1CCCCN1C)c1ccccc1S2 (stereo not given) | 116% | 91.4%
26 | NC(=O)c1cnccn1 | 102% | 80.6%
27 | OCCN1CCN(CCCN2c3ccccc3Sc3ccc(C(F)(F)F)cc32)CC1 | 125% | 93.9%
28 | NC12CC3CC(CC(C3)C1)C2 | 107% | 119%
29 | CCCCNc1cc(C(=O)O)cc(S(N)(=O)=O)c1Oc1ccccc1 | 115% | 109%
30 | CN(C)C(=O)Oc1cccc([N+](C)(C)C)c1 | 87.4% | 120%
31 | O=C(c1ccccc1)c1ccc2n1CCC2C(=O)O (stereo not given) | 128% | 120%
32 | C[N+]1(CCCCC[N+]2(C)CCCC2)CCCC1 | 89.1% | 119%
33 | CCSC(=N)N | 103% | 93.6%
34 | O=C(O)CCc1nc(-c2ccccc2)c(-c2ccccc2)o1 | 111% | 116%
35 | COC(=O)C1=C(C)NC(C)=C(C(=O)OC)C1c1ccccc1[N+](=O)[O-] | 100% | 115%
36 | CC12CC3CC(C)(C1)CC(N)(C3)C2 | 108% | 92.7%
37 | c1ccc([C@H]2CN3CCSC3=N2)cc1 | 117% | 112%
38 | CN1CCN(CCCN2c3ccccc3Sc3ccc(C(F)(F)F)cc32)CC1 | 122% | 93.4%
39 | OC(CCN1CCCCC1)(c1ccccc1)C1CCCCC1 (stereo not given) | 97.3% | 104%
40 | Cc1ccc(S(=O)(=O)NC(=O)NN2CCCCCC2)cc1 | 117% | 91.6%
